Laboratory results: PubChem BioAssay (Tox21)
Inconclusive results are not listed. Active and inactive are the calls of the source. Unless noted, calls follow the shape of the full dose curve.

Tests used:
[1] = Nuclear factor erythroid 2-related factor 2/antioxidant responsive element (Nrf2/ARE) small molecule agonists: qHTS cell viability counter screen in human keratinocytes (AID 1919968; active = well fitted curve in the direction sought with a large enough effect in the repeat runs; an effect the other way counts as inactive or inconclusive; also: nearly all actives have a fitted effect of over 55% in size; also: potency is read from the fitted curve at half-maximal effect)
Procedure, shortened: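 In human HaCaT keratinocytes stably expressing an ARE-driven luciferase, compound exposure lasted 23 h at 37 C under 5% CO2. Viable cells are quantified with a protease-based fluorogenic reagent (CellTiter-Fluor) read 1 h after addition.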

[2] = biological target: Gonadotropin-releasing hormone receptor (Homo sapiens) (UniProt P30968); experiment: Human gonadotropin-releasing hormone receptor (GnRHR) small molecule agonists, calcium flux assay in GnRHR-HEK293 cells (AID 1920063); also: nearly all actives have a fitted effect of over 35% in size; also: potency is read from the fitted curve at half-maximal effect
Procedure, shortened: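 Intracellular calcium rise is the read-out: engineered human GnRHR HEK293 cells, dye-loaded, are exposed to DMSO-dissolved compounds and fluorescence at Ex/Em 480/540 is tracked for 3 min.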

[3] = biological target: KiSS-1 receptor (Homo sapiens) (UniProt Q969F8); experiment: Human kisspeptin (KISS1R) small molecule agonists, calcium flux assay in KISS1R-HEK293 cells (AID 1920064; active = well fitted curve in the direction sought with a large enough effect in the repeat runs; an effect the other way counts as inactive or inconclusive; also: potency is read from the fitted curve at half-maximal effect)
Procedure, shortened: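 Concentration-response testing used 15 concentrations in triplicate on human KISS1R-expressing HEK293 cells. Calcium-dependent fluorescence (Ex/Em 480/540) was followed kinetically for 3 min after compound transfer.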

[4] = G protein-coupled receptor (GPCR) small molecule agonists, calcium flux assay: HEK293 wild type cell line counter screen (AID 1920065)
Procedure, shortened: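 Fluorescence intensity signals activation. After overnight (18 h) culture and a 1 h calcium dye load at 37 C, compounds are added by pin tool and the plate read at 480/540 nm for 3 min in 1 s steps.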

[5] = p53 small molecule agonists, cell-based qHTS assay with human liver microsomes: qHTS cell viability counter screen (AID 1963579); also: nearly all actives have a fitted effect of over 45% in size
Procedure, shortened: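 Cytotoxicity counter screen: p53RE-bla, 4,000 cells/well; 5 h settle, 37 C/5% CO2; cpd + HLM 0.5 mg/mL + NADPH 0.5 mg/mL (final); 16 h, 37 C; CellTiter-Glo, 30 min RT, luminescence.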

[6] = p53 small molecule agonists, cell-based qHTS assay with rat liver microsomes: qHTS cell viability counter screen (AID 1963580); also: nearly all actives have a fitted effect of over 45% in size
Procedure, shortened: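 Counter screen for cytotoxicity under metabolic activation: rat liver microsomes and NADPH, 0.5 mg/mL final each, added with compounds to p53RE-bla HCT-116 cells; 16 h at 37 C, then ATP luminescence read.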

[7] = p53 small molecule agonists, cell-based qHTS assay: qHTS cell viability counter screen (AID 1963581); also: nearly all actives have a fitted effect of over 45% in size
Procedure, shortened: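 Luminescence from CellTiter-Glo, reflecting ATP content, serves as the cytotoxicity measure; it is taken after the 2 h reporter substrate step in HCT-116 p53RE-bla cells dosed for 16 h at 37 C.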

[8] = cAMP Responsive Elements (CRE) small molecule agonists, cell-based qHTS assay (AID 1963590)
Procedure, shortened: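 Compound exposure lasted 3 h at 37 C/5% CO2 in CRE-bla HEK 293T cells grown in assay medium with 10% dialyzed FBS and 25 mM HEPES. Reporter signal came from LiveBLAzer B/G FRET substrate, 2 h, room temperature.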

[9] = cAMP Responsive Elements (CRE) small molecule antagonists, cell-based qHTS assay (AID 1963591; active = well fitted inhibition curve with a large enough effect in the signal ratio in the repeat runs, not every such curve was filed as active; the % refers to the signal ratio)
Procedure, shortened: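 Stimulation used NKH477 at a final 0.25 uM for 3 h in compound-treated CRE-bla HEK293T cells, seeded 18 h beforehand. Reporter activity was measured with LiveBLAzer B/G FRET substrate after 2 h at room temperature.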

[10] = biological target: Beta-2 adrenergic receptor (Homo sapiens) (UniProt P07550); experiment: Adrenergic beta2 receptor (ADRB2) small molecule antagonists, cell-based qHTS assay (AID 1963592); also: series mostly up to about 92 µM; nearly all actives have a fitted effect of over 50% in size
Procedure, shortened: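 Assay format: CHO-ADRB2 cells, 18-20hr seeding at 37C/5% CO2, then compound plus 1nM isoproterenol agonist mix for 0.5hr RT. Homogeneous time-resolved fluorescence cAMP detection after 1hr, expressed as 665/615 nm ratio.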

[11] = biological target: Beta-2 adrenergic receptor (Homo sapiens) (UniProt P07550); experiment: Adrenergic beta2 receptor (ADRB2) small molecule agonists, cell-based qHTS assay (AID 1963593); also: potency is read from the fitted curve at half-maximal effect;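 as to activation: CHO cells stably overexpressing human ADRB2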
Procedure, shortened: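 CHO cells stably over-expressing ADRB2 were plated overnight at 37C, then dosed with compounds plus a stimulation mix containing 100uM IBMX and 25uM Ro-20-1724 for 0.5hr at room temperature. cAMP was measured by HTRF competition, 1hr.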

[12] = biological target: D(2) dopamine receptor (Homo sapiens) (UniProt P14416); experiment: Dopamine D2 receptor (DRD2) small molecule agonists, cell-based qHTS assay (AID 1963594); also: nearly all actives have a fitted effect of over 35% in size; also: potency is read from the fitted curve at half-maximal effect
Procedure, shortened: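 HEK293 cells stably expressing DRD2 were cultured 24 h at 37 C, then given Ro20-1724 (0.1 mM final) and compounds for 10 min at room temperature. NKH477 (200nM) was then added for 30 min. cAMP was read by HTRF.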

[13] = biological target: D(2) dopamine receptor (Homo sapiens) (UniProt P14416); experiment: Dopamine D2 receptor (DRD2) small molecule antagonists, cell-based qHTS assay (AID 1963595; active = well fitted inhibition curve with a large enough effect in the signal ratio in the repeat runs, with a control signal flat; the % refers to the signal ratio; also: potency is read from the fitted curve at half-maximal effect)
Procedure, shortened: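 Antagonism was scored as restored cAMP in HEK293-DRD2 cells. These cells were stimulated with 200 nM NKH477 and 12 nM quinpirole for 30 min at room temperature, in the presence of 0.1 mM Ro20-1724.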

[14] = p53 small molecule agonists, cell-based qHTS assay with human liver microsomes (AID 1963577)
Procedure, shortened: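 Fluorescence of the beta-lactamase reporter in p53RE-bla cells, detected with LiveBLAzer substrate (2 h, room temperature, dark), served as the read-out after 16 h compound exposure at 37 C with human liver microsomes and NADPH, each 0.5 mg/mL final.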

[15] = p53 small molecule agonists, cell-based qHTS assay with rat liver microsomes (AID 1963578)
Procedure, shortened: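 Cells carrying a p53 response element–beta-lactamase reporter were plated and rested 5 h, then dosed with compound in DMSO plus rat liver microsomes and NADPH, each at 0.5 mg/mL final. After 16 h at 37 C, LiveBLAzer substrate was added for 2 h.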

[16] = biological target: 5-hydroxytryptamine receptor 2A (Homo sapiens) (UniProt P28223); experiment: 5-hydroxytryptamine receptor 2A (HTR2A) small molecule antagonists, cell-based qHTS assay (AID 1963586); also: nearly all actives have a fitted effect of over 45% in size
Procedure, shortened: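 CHO cells stably expressing human HTR2A were plated for 18 h at 37 C, then loaded with calcium dye for 1 h. Compounds were preincubated 5 min at room temperature before DOI (4 nM solution) was added. Kinetic fluorescence was read for 3 min.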

[17] = biological target: 5-hydroxytryptamine receptor 2A (Homo sapiens) (UniProt P28223); experiment: 5-hydroxytryptamine receptor 2A (HTR2A) small molecule agonists, cell-based qHTS assay (AID 1963587); also: nearly all actives have a fitted effect of over 30% in size
Procedure, shortened: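 HTR2A-CHO cells, plated 18 h at 37 C/5% CO2, dye-loaded 1 h at 37 C; compounds in DMSO added by pin tool (agonist mode). Intracellular calcium flux read as kinetic fluorescence on FDSS over 2 min at 1 s intervals.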

[18] = biological target: Muscarinic acetylcholine receptor M1 (Homo sapiens) (UniProt P11229); experiment: Cholinergic receptor muscarinic 1 (CHRM1) small molecule antagonists, cell-based qHTS assay (AID 1963588); also: nearly all actives have a fitted effect of over 40% in size
Procedure, shortened: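 Compounds were tested at 15 concentrations in three independent runs. Dye-loaded CHRM1-CHO cells were exposed 5 min at room temperature before stimulation by acetylcholine added at 50nM. Intracellular calcium was read kinetically on FDSS for 3 min.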

[19] = biological target: Muscarinic acetylcholine receptor M1 (Homo sapiens) (UniProt P11229); experiment: Cholinergic receptor muscarinic 1 (CHRM1) small molecule agonists, cell-based qHTS assay (AID 1963589); also: nearly all actives have a fitted effect of over 35% in size
Procedure, shortened: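 Fluorescent calcium dye reports M1 activation in stably transfected CHO cells. Compounds, 15 concentrations, added after 1 h dye loading at 37 C; kinetic reading at 1 sec intervals.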

[20] = p53 small molecule agonists, cell-based qHTS assay (AID 1963582; active = well fitted activation curve with a large enough effect in the signal ratio in the repeat runs, not every such curve was filed as active; the % refers to the signal ratio)
Procedure, shortened: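 After plating, p53RE-bla cells sat 5 h in the incubator; compounds or DMSO vehicle were pinned in; a 16 h incubation at 37 C followed; FRET substrate was added and, 2 h later at RT, fluorescence was measured.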

Measured: Potency

KiSS-1 receptor (Homo sapiens), sequence (Q969F8 whole entry, looked up): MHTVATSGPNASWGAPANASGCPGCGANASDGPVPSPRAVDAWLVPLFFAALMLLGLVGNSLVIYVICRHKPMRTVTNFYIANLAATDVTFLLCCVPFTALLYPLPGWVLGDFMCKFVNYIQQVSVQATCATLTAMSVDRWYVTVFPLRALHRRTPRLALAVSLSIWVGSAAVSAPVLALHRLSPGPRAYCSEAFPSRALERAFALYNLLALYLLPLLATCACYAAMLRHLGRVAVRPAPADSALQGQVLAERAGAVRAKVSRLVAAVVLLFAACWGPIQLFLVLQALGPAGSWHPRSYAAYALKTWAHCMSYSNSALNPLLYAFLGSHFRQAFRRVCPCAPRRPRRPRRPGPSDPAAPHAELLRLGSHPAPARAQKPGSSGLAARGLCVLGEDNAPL
Beta-2 adrenergic receptor (Homo sapiens), sequence (P07550 whole entry, looked up): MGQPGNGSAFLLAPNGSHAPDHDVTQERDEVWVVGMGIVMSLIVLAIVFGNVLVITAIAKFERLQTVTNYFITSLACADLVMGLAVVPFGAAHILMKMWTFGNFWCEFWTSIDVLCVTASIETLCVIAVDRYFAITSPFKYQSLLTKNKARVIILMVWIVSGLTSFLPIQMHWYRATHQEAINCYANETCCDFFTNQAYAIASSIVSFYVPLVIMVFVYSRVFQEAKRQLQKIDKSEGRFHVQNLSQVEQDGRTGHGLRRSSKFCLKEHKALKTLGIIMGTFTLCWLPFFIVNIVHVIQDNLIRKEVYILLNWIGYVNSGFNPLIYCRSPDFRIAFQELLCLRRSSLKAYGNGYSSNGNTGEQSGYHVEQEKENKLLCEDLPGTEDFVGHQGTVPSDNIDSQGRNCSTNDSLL
Gonadotropin-releasing hormone receptor (Homo sapiens), sequence (P30968 whole entry, looked up): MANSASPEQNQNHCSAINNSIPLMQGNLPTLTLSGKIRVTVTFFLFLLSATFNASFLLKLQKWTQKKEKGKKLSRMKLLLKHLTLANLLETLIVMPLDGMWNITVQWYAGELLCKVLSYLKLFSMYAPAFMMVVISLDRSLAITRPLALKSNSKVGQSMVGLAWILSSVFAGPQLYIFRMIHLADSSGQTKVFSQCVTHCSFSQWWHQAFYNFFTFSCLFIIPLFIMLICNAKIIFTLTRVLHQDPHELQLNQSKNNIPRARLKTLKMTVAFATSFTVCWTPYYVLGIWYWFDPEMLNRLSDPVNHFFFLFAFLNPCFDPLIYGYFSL
Muscarinic acetylcholine receptor M1 (Homo sapiens), sequence (P11229 whole entry, looked up): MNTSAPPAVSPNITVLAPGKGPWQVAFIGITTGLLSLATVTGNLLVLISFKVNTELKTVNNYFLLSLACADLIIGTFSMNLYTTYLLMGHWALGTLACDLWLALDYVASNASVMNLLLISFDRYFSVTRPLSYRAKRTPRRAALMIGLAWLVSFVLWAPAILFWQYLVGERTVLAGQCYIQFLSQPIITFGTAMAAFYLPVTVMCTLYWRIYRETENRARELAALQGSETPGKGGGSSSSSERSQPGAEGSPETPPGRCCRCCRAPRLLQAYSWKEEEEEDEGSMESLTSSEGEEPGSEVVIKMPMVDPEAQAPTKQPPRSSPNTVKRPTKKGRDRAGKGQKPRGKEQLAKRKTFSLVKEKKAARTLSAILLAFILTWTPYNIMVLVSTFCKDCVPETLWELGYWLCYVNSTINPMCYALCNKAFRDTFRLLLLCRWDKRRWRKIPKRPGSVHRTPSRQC
5-hydroxytryptamine receptor 2A (Homo sapiens), sequence (P28223 whole entry, looked up): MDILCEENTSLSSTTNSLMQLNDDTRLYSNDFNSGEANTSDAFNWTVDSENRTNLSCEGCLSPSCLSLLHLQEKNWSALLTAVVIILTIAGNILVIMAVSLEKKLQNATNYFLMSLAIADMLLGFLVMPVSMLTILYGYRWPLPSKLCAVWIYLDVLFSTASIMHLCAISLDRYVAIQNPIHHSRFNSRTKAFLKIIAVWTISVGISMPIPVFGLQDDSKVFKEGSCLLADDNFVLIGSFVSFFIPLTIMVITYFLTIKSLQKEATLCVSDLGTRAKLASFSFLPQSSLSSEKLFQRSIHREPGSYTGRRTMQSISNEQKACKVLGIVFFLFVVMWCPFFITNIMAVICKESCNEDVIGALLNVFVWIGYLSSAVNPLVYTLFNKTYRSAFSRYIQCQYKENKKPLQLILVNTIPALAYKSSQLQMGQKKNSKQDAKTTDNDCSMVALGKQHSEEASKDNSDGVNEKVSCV
D(2) dopamine receptor (Homo sapiens), sequence (P14416 whole entry, looked up): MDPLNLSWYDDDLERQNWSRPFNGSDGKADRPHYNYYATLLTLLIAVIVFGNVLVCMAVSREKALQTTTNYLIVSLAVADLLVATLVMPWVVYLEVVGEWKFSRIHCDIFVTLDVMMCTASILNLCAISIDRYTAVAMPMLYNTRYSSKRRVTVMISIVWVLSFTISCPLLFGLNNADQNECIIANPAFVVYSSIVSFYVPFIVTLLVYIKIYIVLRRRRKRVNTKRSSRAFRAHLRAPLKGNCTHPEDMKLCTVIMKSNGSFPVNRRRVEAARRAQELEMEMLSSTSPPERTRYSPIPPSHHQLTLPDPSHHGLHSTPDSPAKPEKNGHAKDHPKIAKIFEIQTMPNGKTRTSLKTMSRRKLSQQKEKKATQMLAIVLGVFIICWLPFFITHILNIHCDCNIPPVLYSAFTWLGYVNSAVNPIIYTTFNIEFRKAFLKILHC

C=CCN1CC[C@]23c4c5ccc(O)c4O[C@H]2C(=O)CC[C@@]3(O)[C@H]1C5
inactive: [1] | [2] | [3] | [4] | [5] | [6] | [7] | [8] | [9] | [10] | [11] | [12] | [13]

O=C(N[C@H]1N=C(c2ccccc2F)c2cccc3c2N(CC3)C1=O)c1cc2ccccc2[nH]1
inactive: [1] | [2] | [3] | [14] | [15] | [6] | [16] | [17] | [18] | [19] | [8] | [9] | [10] | [11] | [13]
active: [12] 8.74 µM

C#CCN1C(=O)COc2cc(F)c(N3C(=O)C4=C(CCCC4)C3=O)cc21
inactive: [1] | [2] | [3] | [4] | [5] | [6] | [7] | [16] | [17] | [19] | [9] | [10] | [11] | [12] | [13]

C=CC(=O)OCC(C)O (configuration not stated)
inactive: [1] | [2] | [3] | [4] | [5] | [6] | [17] | [18] | [19] | [8] | [9] | [10] | [12] | [13]

CCC(C)(C)O
inactive: [1] | [2] | [3] | [4] | [5] | [16] | [18] | [19] | [8] | [9] | [10] | [11] | [12] | [13]

N#CC(O)c1ccccc1 (configuration not stated)
inactive: [1] | [2] | [3] | [4] | [5] | [6] | [7] | [18] | [19] | [8] | [9] | [10] | [12] | [13]

CC(=O)[O-].CC(=O)[O-].O.O.[Zn+2]
inactive: [1] | [2] | [3] | [4] | [6] | [7] | [16] | [17] | [18] | [19] | [8] | [9] | [10] | [12] | [13]

CC(=O)NC1CCSC1=O (configuration not stated)
inactive: [1] | [2] | [3] | [4] | [6] | [7] | [16] | [17] | [18] | [19] | [8] | [11] | [13]

C1CCNCC1
inactive: [1] | [2] | [3] | [14] | [15] | [5] | [6] | [20] | [17] | [18] | [19] | [8] | [9] | [10] | [11] | [12] | [13]

O=c1[nH]c2ccccc2n1CCCN1CCC(n2c(=O)[nH]c3cc(Cl)ccc32)CC1
inactive: [1] | [2] | [3] | [15] | [5] | [6] | [7]

ClC1=C(Cl)[C@]2(Cl)[C@@H]3[C@@H]4C[C@@H]([C@H]5O[C@@H]45)[C@@H]3[C@@]1(Cl)C2(Cl)Cl
active: [1] 48.6 µM | [2] 7.76 µM | [3] 23.7 µM | [11] 10.9 µM | [13] 68.6 µM
inactive: [7]

CN1C(=O)COc2c(C(=O)NC3CN4CCC3CC4)cc(Cl)cc21 (configuration not stated)
inactive: [1] | [2] | [3] | [4] | [5] | [6] | [7] | [8] | [9] | [10] | [12] | [13]

CNC(=O)CSP(=O)(OC)OC
inactive: [1] | [2] | [3] | [4] | [5] | [6] | [16] | [17] | [18] | [19] | [8] | [9] | [10] | [11] | [12] | [13]
